# Assay results: PubChem BioAssay (NCATS)
# Activity calls are given as the source filed them. The rule behind the calls is not given here.
# System: HIV-1 nucleocapsid protein NCp7 (binding to TG oligonucleotide)
# Experiment: HIV Nucleocapsid (AID 346);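 note: potency is for inhibitors that block NC binding and lower polarization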
# Conditions: HIV-1 NC / fluorescein-TGTGTGTG probe, fluorescence polarization
# In short: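 Fluorescence polarization readout: labelled TG4xF oligo (10 nM) with 100 nM nucleocapsid protein, high-salt (250mM NaCl) Hepes pH 7.5 buffer containing zinc and fresh reducing agents. Compounds added by pin tool; incubation 1 hr, room temperature.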
# Potency is the fitted concentration of half-maximal effect.
row,SMILES,Potency
1,COc1cccc(Cn2c(=O)c(-c3cccc(C#N)c3)nc3cnc(N4CCN(C)CC4)nc32)c1,> 20 µM (inactive)
2,N#Cc1ccc(CN2CC3(CCN(C(=O)c4cnccn4)CC3)C2)cc1,> 20 µM (inactive)
3,N#Cc1ccc(CN2CCC3(CC2)CCN(S(=O)(=O)c2ccccc2)CC3)cc1,> 20 µM (inactive)
4,Cn1c(=O)c(-c2ccc(F)cc2)nc2cncnc21,> 20 µM (inactive)
5,CC(C)NC(=O)N1CCCC2(CCN(S(=O)(=O)c3ccccc3)CC2)C1,> 4 µM (inactive)
6,COCC(=O)N1CCC2(CC1)CN(C(=O)Nc1ccc(OC)cc1)C2,> 20 µM (inactive)
7,CN(C)c1nc(-c2ccc3c(c2)OCO3)nc2ccccc12,> 20 µM (inactive)
8,CNc1ncnc2ccc(-c3ccccc3C#N)cc12,> 20 µM (inactive)
9,Cc1nc2cnc(N(C)C)nc2n(C2CC2)c1=O,> 20 µM (inactive)
10,COCCn1c(=O)c(-c2ccc(Cl)cc2)nc2cnc(N3CCNCC3)nc21,> 20 µM (inactive)
11,O=C(c1ccncc1)N1CCC2(CC1)CN(c1ccccn1)C2,> 20 µM (inactive)
12,CC(=O)N1CCC2(CCCN(c3ccncc3)C2)CC1,> 20 µM (inactive)
13,c1cncc(-c2ccc3ncnc(NC4CCNCC4)c3c2)c1,> 20 µM (inactive)
14,COc1ccc2[nH]cc(CCNc3nc(-c4ccoc4)nc4ccccc34)c2c1,> 20 µM (inactive)
15,c1ccc(-c2ccc(N3CC4(CCNCC4)C3)cc2)cc1,> 20 µM (inactive)
16,CC(=O)NCCNc1nc(-c2cccc(NS(C)(=O)=O)c2)nc2ccccc12,> 20 µM (inactive)
17,CNc1nc(-c2cccc(C#N)c2)nc2ccccc12,> 20 µM (inactive)
18,O=C(c1ccco1)N1CCC[C@@]2(CCN(c3ncccn3)C2)C1,> 20 µM (inactive)
19,COc1ccccc1CN1CC[C@@]2(CCCN(S(=O)(=O)c3ccccc3)C2)C1,> 20 µM (inactive)
20,COCCn1c(=O)c(C)nc2cnc(OCc3ccccc3)nc21,> 20 µM (inactive)

row,SMILES,Potency
1,N#Cc1cccc(NC(=O)N2CC[C@@]3(CCCN(C(=O)c4cnccn4)C3)C2)c1,> 20 µM (inactive)
2,COc1ccc(-n2c(=O)c(CCc3ccccc3)nc3cnc(N4CCNCC4)nc32)cc1,> 20 µM (inactive)
3,Cc1cccc(CNc2ncncc2-c2cccnc2)c1,> 20 µM (inactive)
4,N#Cc1ccc(CN2CC3(CCN(C(=O)c4csnn4)CC3)C2)cc1,> 20 µM (inactive)
5,O=c1c(-c2cc(F)cc(F)c2)nc2cnc(N3CCOCC3)nc2n1C1CC1,> 20 µM (inactive)
6,CC(=O)N1CCC2(CCCN(c3ccc(-c4ccccc4)cc3)C2)CC1,> 20 µM (inactive)
7,Cc1noc(C)c1-c1cncnc1NCCN1CCOCC1,> 20 µM (inactive)
8,O=C(c1cc(C(F)(F)F)cc(C(F)(F)F)c1)N1CCC[C@@]2(CCN(c3ccccn3)C2)C1,> 20 µM (inactive)
9,COc1ncc2nc(C)c(=O)n(Cc3cccs3)c2n1,> 20 µM (inactive)
10,Cc1nc2cnc(N(C)C)nc2n(Cc2cccs2)c1=O,> 20 µM (inactive)
11,CN(C)c1ccnc(-c2cccc(NS(C)(=O)=O)c2)n1,> 20 µM (inactive)
12,COc1ccc(-c2nc3cnc(N4CCNCC4)nc3n(-c3ccc(OC)cc3)c2=O)cc1,> 20 µM (inactive)
13,COc1ccccc1CN1CC[C@@]2(CCCN(C(=O)c3c(C)noc3C)C2)C1,> 20 µM (inactive)
14,O=c1c(-c2ccccc2)nc2cnc(Nc3ccccc3)nc2n1C[C@H]1CCCO1,> 20 µM (inactive)
15,Cc1nc2cnc(N3CCNCC3)nc2n(CCc2ccccc2)c1=O,> 4 µM (inactive)
16,O=c1c(CCc2ccccc2)nc2cnc(N3CCNCC3)nc2n1-c1ccccc1,> 20 µM (inactive)
17,CC(=O)NCCNc1ncncc1-c1ccccc1C(F)(F)F,> 20 µM (inactive)
18,COC(=O)N1CCC2(CCCN(c3ccccn3)C2)CC1,> 20 µM (inactive)
19,c1nc(NC2CCNCC2)c2cc(-c3ccoc3)ccc2n1,> 20 µM (inactive)
20,COc1ccccc1CNc1ncncc1-c1ccoc1,> 20 µM (inactive)
